From PubChem BioAssay
TDP43 rescue: TDP-43 toxicity inhibition in yeast; TDP-43 expressing yeast growth rescue, BacTiter-Glo, 24 h; Potency, µM (titrated, usually from 46.1 µM), most hits filed as activators; actives 1.8% (n = 410,000); further: nearly all actives have a fitted effect of over 50% in size
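Cell-based yeast growth screen: TDP-43 expression induced in galactose, inoculum OD600=0.02 after raffinose pregrowth to mid-log. Read-out BacTiter-Glo luminescence at 24 hr, 30 deg C; inhibition of toxicity seen as signal increase.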
FUS yeast rescue: FUS proteinopathy suppression in yeast; S. cerevisiae FUS-expressing, growth rescue, OD600, 24 h; AID 1347120; Potency, µM (series often up to 76.6 µM), hits mostly activators; actives 0.24% (n = 390,000); further: nearly all actives have a fitted effect of over 55% in size
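Restored growth of FUS-toxic S. cerevisiae, read as 600 nm absorbance after 24 h at 30C in galactose medium (starting OD 0.005). Controls CP55940 and DMSO.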
Abeta rescue: restores growth of yeast expressing A-beta42 peptide; actives 0.063% (n = 410,000); Potency, µM (highest dose often 46.1 µM), usual class: activators; yeast expressing A-beta42, growth rescue, OD600, 48 h; response scale: 0% DMSO, 100% iron-clioquinol control; AID 1347071; further: nearly all actives have a fitted effect of over 55% in size
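Yeast growth medium received pinned compounds, then yeast cells expressing toxic A-beta were added; plates incubated at 30 C for 48 hr. Growth read as absorbance at 600 nm, normalized to DMSO and equimolar FeCl3 plus clioquinol controls.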
aSyn rescue: rescues yeast growth from alpha-synuclein toxicity | Yeast expressing alpha-synuclein, growth rescue, BacTiter-Glo, 24 h | Potency, µM (highest dose often 46.1 µM), usual class: activators | actives 0.14% (n = 370,000); further: nearly all actives have a fitted effect of over 65% in size
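Readout is rescue of growth in alpha-synuclein-expressing yeast, so inhibitors of toxicity appear as activators. Growth after 24 hr at 30 deg C in galactose medium is quantified by luminescence.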
ERG Ets-DNA blk: ERG Ets/DNA interaction inhibition; P11308; fluorescence polarization, His-ERG Ets domain / labelled DNA; Potency, µM (titrated, usually from 76.9 µM), most hits filed as inhibitors; actives 0.028% (n = 370,000); AID 624246; active means well fitted inhibition curve with a large enough effect in the polarisation, with a control signal flat; inconclusive means small, poorly fitted or top-dose-only effect, or effect the other way, or a change in a side signal; inactive means no such curve, though single readings can be large or run the other way; the % refers to the polarisation;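 further: polarization taken with two DNA probes labelled with fluorescein and Texas red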
Target sequence (P11308 whole entry, looked up, the tested form may be a part): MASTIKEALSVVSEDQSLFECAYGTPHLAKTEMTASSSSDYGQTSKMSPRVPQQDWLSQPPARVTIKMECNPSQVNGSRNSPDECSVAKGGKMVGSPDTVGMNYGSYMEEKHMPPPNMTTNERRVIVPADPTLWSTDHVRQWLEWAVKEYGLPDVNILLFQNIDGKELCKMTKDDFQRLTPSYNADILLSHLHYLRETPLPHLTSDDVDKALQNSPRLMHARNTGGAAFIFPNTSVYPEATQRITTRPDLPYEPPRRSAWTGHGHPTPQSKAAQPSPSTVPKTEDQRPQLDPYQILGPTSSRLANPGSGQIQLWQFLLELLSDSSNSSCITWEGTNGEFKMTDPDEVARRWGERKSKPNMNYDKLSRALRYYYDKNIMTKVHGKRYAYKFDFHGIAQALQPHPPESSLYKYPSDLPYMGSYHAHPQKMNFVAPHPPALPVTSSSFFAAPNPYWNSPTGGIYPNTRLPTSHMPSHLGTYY
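His-tagged ERG Ets domain (1 uM in the protein solution; 300mM KCl, 50mM Tris-HCl, 1mM EDTA, 1mM DTT, pH 7.5) received compound, then a probe mix of 5 nM fluorescein-DNA and 100nM Texas-615-DNA. Fluorescence polarization was read for both dyes.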
Mito fusion yeast: inhibitors of mitochondrial division or activators of mitochondrial fusion | S. cerevisiae fusion-defective mutant growth rescue, CellTiterGlo 48 h | Potency, µM (series often up to 46.1 µM), most hits filed as activators | actives 0.23% (n = 320,000) | AID 485298; further: nearly all actives have a fitted effect of over 45% in size
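Temperature-sensitive fusion-defective S. cerevisiae (e.g. fzo1-1, mgm1-5) were grown with compound in YPEG medium (3% ethanol, 3% glycerol) for 48 hours at 37C. Growth rescue was measured as viability by CellTiterGlo luminescence after 10 minutes at ambient.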
Large screens that a line does not name were inactive. Hits are enriched below; roughly 2.2% of the tested compounds scored in any of these assays. Unless noted, the call rests on the fitted dose curve; in most records, active means well fitted curve in the direction sought with a large enough effect; inconclusive means small, poorly fitted or top-dose-only effect, or another doubt; inactive means no such curve, though single readings can be large; an effect the other way counts as inactive or inconclusive.

Cc1onc(-c2c(Cl)cccc2Cl)c1C(O)c1ccccc1 (configuration not stated)	TDP43 rescue 11µM
O=C(NC(=S)NC1CCCc2ccccc21)c1ccc(F)cc1 (configuration not stated)	TDP43 rescue inconclusive, Abeta rescue inconclusive
COc1ccc(C2=Nc3ccccc3NC(c3cccs3)=N2)cc1	none (no result: aSyn rescue, Mito fusion yeast)
C[C@H]1[C@@H](OC(=O)NC2CCC2)CC[C@@]23CCCN2C(=O)CCC[C@@H]13	none (no result: TDP43 rescue, Abeta rescue, aSyn rescue, ERG Ets-DNA blk, Mito fusion yeast)
CSCc1nnc(NC(=O)c2ccc(S(=O)(=O)N(CC(C)C)CC(C)C)cc2)o1	none (no result: TDP43 rescue, FUS yeast rescue, Abeta rescue, aSyn rescue, ERG Ets-DNA blk)
O=C(COc1ccccc1Cl)N1CCc2ccccc2C1	TDP43 rescue 13µM
Fc1ccc(Br)cc1C1C=C(c2cccnc2)Nc2ncnn21 (configuration not stated)	TDP43 rescue 25µM
CCC(=O)N1CCc2cc(Br)cc(S(=O)(=O)CCC(=O)NCc3ccc(C)cc3)c21	none (no result: aSyn rescue, Mito fusion yeast)
O=C(Nc1nccs1)c1ccc(-c2ccc(Cl)cc2Cl)o1	none
O=C(NC(=S)Nc1ccc(F)c(Cl)c1)C1CC1	TDP43 rescue 3.16µM, Abeta rescue inconclusive
CCC(C(=O)Nc1nc(C)cs1)c1ccccc1 (configuration not stated)	TDP43 rescue inconclusive
Cc1csc(NC(=O)c2ccc(COc3cccc(Cl)c3)o2)n1	none (no result: TDP43 rescue, Abeta rescue, aSyn rescue, ERG Ets-DNA blk, Mito fusion yeast)
CCCc1ccc(-c2csc(NC(=O)C3=COCCO3)n2)cc1	TDP43 rescue 15.8µM, Mito fusion yeast inconclusive
Cc1onc(-c2ccccc2Cl)c1C(=O)Nc1ccc(-n2nncc2-c2ccco2)cc1	FUS yeast rescue 8.91µM
CCNC1=C(Cl)C(=O)c2ccccc2C1=O	TDP43 rescue 13µM
CC(=O)c1cc(-c2cccc(C#N)c2)c(=O)n2c1CCC2	none (no result: TDP43 rescue, Abeta rescue, aSyn rescue, ERG Ets-DNA blk, Mito fusion yeast)
COc1ccccc1/C=C/c1cncc(/C=C/c2ccccc2OC)c1	none (no result: TDP43 rescue, FUS yeast rescue, Abeta rescue, ERG Ets-DNA blk, Mito fusion yeast)
Cc1onc(-c2ccccc2Cl)c1C(=O)NCC(=O)O	none
NC(=S)N/N=C/c1ccc(/C=N/NC(N)=S)cc1	TDP43 rescue inconclusive
CC(C)c1cc(N2CCOCC2)n2ncc(-c3ccccc3)c2n1	none
Cn1c(NCCN2CCCC2)nc2cc(-c3ccccc3)sc2c1=O	none (no result: ERG Ets-DNA blk, Mito fusion yeast)
Cc1noc(C)c1COc1ccc(C(=O)N2CCN(c3cccc(Cl)c3)CC2)cc1	TDP43 rescue 22.4µM
O=C(/C=C/c1cn(-c2ccccc2)nc1-c1cccc(Cl)c1)N1CCN(c2ccccn2)CC1	TDP43 rescue 14µM, FUS yeast rescue inconclusive
Cc1nc(N2CCN(C)CC2)c2nnn(Cc3ccccc3)c2n1	none (no result: TDP43 rescue, FUS yeast rescue, Abeta rescue, ERG Ets-DNA blk, Mito fusion yeast)
CC(=O)c1cccc(NC(=S)NC(=O)c2ccc(Br)cc2)c1	none (no result: FUS yeast rescue)
CCOc1ccc(Nc2nc(N)nc(CSC(=S)N3CCN(c4ccccc4)CC3)n2)cc1	none
Cc1cc(C)nc(NC(=NCCc2c[nH]c3ccc(Cl)cc23)NC(=O)c2ccccc2C)n1	aSyn rescue 0.56µM (no result: Mito fusion yeast)
COC(=O)[C@]1(C)N[C@H](CN(C)S(=O)(=O)c2ccc(-c3ccccc3)cc2)[C@@H]2C(=O)N(C)C(=O)[C@@H]21	aSyn rescue 3.2µM (no result: Mito fusion yeast)
CCOC(=O)C1=CCN(S(=O)(=O)c2ccccc2C(=O)OC)C1c1ccc(Cl)cc1 (configuration not stated)	TDP43 rescue inconclusive (no result: ERG Ets-DNA blk, Mito fusion yeast)
CCOC(=O)N1CCN(S(=O)(=O)c2ccc(OC)c3ccccc23)CC1	TDP43 rescue 13µM, Abeta rescue inconclusive
CCOC(=O)C1=C(C)N(CC(C)C)C(=O)/C1=C\c1ccc(OCC(=O)Nc2ccccc2)cc1	TDP43 rescue 17.8µM
O=C(COc1ccccc1F)N1CCc2ccccc2C1	TDP43 rescue inconclusive
COC(=O)Cn1c2ccccc2c(=O)n1C(C)CBr (configuration not stated)	none (no result: ERG Ets-DNA blk, Mito fusion yeast)
